Laboratory results as given in PubChem BioAssay AID1347414 (National Center for Advancing Translational Sciences (NCATS), 2020).
Results filed as inconclusive are left out. The source made the active and inactive calls. The call rests on the fitted dose curve; in most records, active means well fitted inhibition curve with a large enough effect; inconclusive means small, poorly fitted or top-dose-only effect; inactive means no such curve, though single readings can be large or run the other way.

assay: qHTS to identify inhibitors of the type 1 interferon - major histocompatibility complex class I in skeletal muscle: Secondary screen by immunofluorescence; conditions: C25cl48 myoblasts, IFN-b induced HLA-ABC immunofluorescence, 24 h, Viability; series mostly up to 49.8 µM; activity change, negative = inhibition: at the top concentration; further: nearly all actives have a fitted effect of over 70% in size;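 on activity change, negative = inhibition: digitonin at 100 µM served as the cytotoxic control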
Outline: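 HLA-ABC immunofluorescence, with nuclear and cell-body stains, was quantified by laser scanning cytometry. Read-out followed 24 h of IFN-beta (4.0 ng/ml) stimulation of C25cl48 human myoblasts with compounds titrated 1:3 over 11 points from 50 uM, with ruxolitinib as inhibitor control.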
On the % scale 0 is the no-effect control and ±100 the full control effect; potency means the concentration at half of the fitted maximal effect.

Compound | activity change, negative = inhibition | Potency
COC(=O)Nc1nc2ccc(C(=O)c3ccc(F)cc3)cc2[nH]1 | -16.8% (inactive) | 
COC(=O)N[C@@H](C)CNc1nccc(-c2cn(C(C)C)nc2-c2cc(Cl)cc(NS(C)(=O)=O)c2F)n1 | 3.67% (inactive) | 
OC1CCC(Oc2cccc3cnc(Nc4ccc5nc[nH]c5c4)nc23)CC1 (stereo unspecified) | 6.19% (inactive) | 
CCCC(=O)O[C@]1(C(=O)CO)CC[C@H]2[C@@H]3CCC4=CC(=O)CC[C@]4(C)[C@H]3[C@@H](O)C[C@@]21C | 4.37% (inactive) | 
Cc1c(C(=O)Nc2ccc(Oc3ccnc4[nH]cc(-c5ccccc5)c34)c(F)c2)c(=O)n(-c2ccc(F)cc2)n1C | -17.2% (inactive) | 
Cc1sc2c(c1C)C(c1ccc(Cl)cc1)=N[C@@H](CC(=O)Nc1ccc(OCCOCCOCCOCCNc3cccc4c3C(=O)N(C3CCC(=O)NC3=O)C4=O)cc1)c1nnc(C)n1-2 (stereo partly specified) | 22.8% (inactive) | 
CC(C)(C)c1cnc(CSc2cnc(NC(=O)C3CCNCC3)s2)o1 | 1.09% (inactive) | 
C=CC(=O)N1CCc2ccc(-n3c(=O)ccc4cnc5ccc(-c6cnn(C)c6)cc5c43)cc21 |  | 16.2 µM (active)
COc1nnc2ccc(N3CCC(c4ccc(OCCN5CCN(C)C(=O)[C@H]5C)cc4)CC3)nn12 | 18.2% (inactive) | 
CC1(C)CC(=O)c2c(C(F)(F)F)nn(-c3ccc(C(N)=O)c(NC4CCC(O)CC4)c3)c2C1 (stereo unspecified) | -7.44% (inactive) | 
CC[C@@]1(O)C(=O)OCc2c1cc1n(c2=O)Cc2c-1nc1ccccc1c2/C=N/OC(C)(C)C | -26% (inactive) | 
Cc1cc(-n2c(=O)ccc3cnc4[nH]ccc4c32)ccc1F | -7.36% (inactive) | 
CCC(=C/[C@H](C)C/C=C/C(C)=C/[C@@H](C)C(=O)[C@@H](C)[C@H](O)[C@@H](C)C/C(C)=C/C(=O)O)/C=C/[C@@H]1OC(=O)C=C[C@@H]1C | 3.28% (inactive) | 
COc1ncc(Nc2ncc(C(C)N3CCN(S(C)(=O)=O)CC3)cc2-c2nc(C)nc(N)n2)cc1F (stereo unspecified) | -1.44% (inactive) | 
CCCCC(=O)O[C@]1(C(=O)CO)[C@@H](C)C[C@H]2[C@@H]3CCC4=CC(=O)C=C[C@]4(C)[C@@]3(F)[C@@H](O)C[C@@]21C | -2.37% (inactive) | 
C#Cc1cccc(Nc2ncnc3cc(OC)c(OCCCCCCC(=O)NO)cc23)c1 | -3.83% (inactive) | 
CC(C)(C)c1nc(-c2cccc(NS(=O)(=O)c3c(F)cccc3F)c2F)c(-c2ccnc(N)n2)s1 | 9.89% (inactive) | 
CNC(=O)c1ccc(Nc2ncc(C(F)(F)F)c(NCc3nccnc3N(C)S(C)(=O)=O)n2)cc1 | -9.86% (inactive) | 

Compound | activity change, negative = inhibition | Potency
CCc1c(O)cc(O)c(C(=O)c2ccc(OCCN3CCOCC3)c(OC)c2)c1CC(=O)N(CCOC)CCOC | -4.12% (inactive) | 
CCCCc1nc2cc(/C=C/C(=O)NO)ccc2n1CCN(CC)CC | -17.6% (inactive) | 
COc1cccc2c1C(=O)c1c(O)c3c(c(O)c1C2=O)C[C@@](O)(C(=O)CO)C[C@@H]3O[C@H]1C[C@H](N)[C@H](O)[C@H](C)O1 | 2.3% (inactive) | 
CCc1cc(C(N)=O)ccc1-n1nc(C(C)C)c2c(-n3cnc(-c4cnn(C)c4)c3)ccnc21 | 0.722% (inactive) | 
CN(C)Cc1c(C(=O)NCCOc2ccc(C(=O)NO)cc2)oc2ccccc12 | -1.08% (inactive) | 
CC(C)c1nn(-c2c(Cl)cccc2Cl)c2nc(Cc3ccc(OCCO)cc3)[nH]c(=O)c12 | -3.83% (inactive) | 
Cc1ccc(C(=O)Nc2ccc(CN3CCN(C)CC3)c(C(F)(F)F)c2)cc1C#Cc1cnc2[nH]ncc2c1 |  | 12.9 µM (active)
Cc1ccc([N+](=O)[O-])cc1S(=O)(=O)N(C)/N=C/c1cnc2ccc(Br)cn12 | 0.361% (inactive) | 
CC[C@]1(O)C[C@H]2CN(CCc3c([nH]c4ccccc34)[C@@](C(=O)OC)(c3cc4c(cc3OC)N(C=O)[C@H]3[C@@](O)(C(=O)OC)[C@H](OC(C)=O)[C@]5(CC)C=CCN6CC[C@]43[C@@H]65)C2)C1 | 3.97% (inactive) | 
O=C1NCCc2[nH]c(-c3ccncc3)cc21 | -11.3% (inactive) | 
CC1(C)CC(=O)c2c(C(F)(F)F)nn(-c3ccc(C(N)=O)c(NC4CCC(OC(=O)CN)CC4)c3)c2C1 (stereo unspecified) | 1.4% (inactive) | 
O=[N+]([O-])c1ccc2c(c1)S(=O)(=O)C=C2 |  | 5.14 µM (active)
COCCN1CCN(Cc2ccc(-c3n[nH]c4c3C(=O)c3c(NC(=O)NN5CCOCC5)cccc3-4)cc2)CC1 |  | 20.5 µM (active)
O=C(/C=C/c1cccc(S(=O)(=O)Nc2ccccc2)c1)NO | -0.722% (inactive) | 
CC(=O)c1ccc2c(c1)c1cc(C(C)=O)ccc1n2CCNC(C)C | 3.4% (inactive) | 
CCCOc1ccc2nc(NC(=O)OC)[nH]c2c1 | -8.07% (inactive) | 
COC(=O)c1nc(Cl)c(Cl)nc1N |  | 9.13 µM (active)
CCS(=O)(=O)N1CC(CC#N)(n2cc(-c3ncnc4[nH]ccc34)cn2)C1 | -2.18% (inactive) | 
